Compound activity as filed in PubChem.
CendR NRP1 mod: modulators of CendR peptide binding to human neuropilin-1; O14786; FAM-RPARPAR peptide binding to NRP-1, fluorescence polarization; inhibition, % at 25 µM; 360,000 compounds, 0.85% hits;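 active = inhibition or corrected inhibition above about 18%, plus a signal ratio from 0.5 to 1.5, limit read from the data, passing the limit was not always enough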
PDI inh: PDI (human) enzyme inhibition. P07237. 350,000 compounds, 0.052% hits. inhibition, % at 10 µM. PDI insulin aggregation turbidity, A650, 90 min. AID 588391;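 active = mean inhibition across replicates of 30% or more, whatever share of single replicates reach that level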
ARNT-TACC3 inh: disruptors of human ARNT/TACC3 interaction. AlphaScreen His-ARNT PAS-B/GST-TACC3 binding, luminescence; TACC3 fragment carries E629A point mutation. 390,000 compounds, 0.66% hits. inhibition, % at 9.99 µM. AID 623870. Q9Y6A5;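 active = mean inhibition of replicates at least 50% and at least half of replicates each reaching 50%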;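 note: 0% = complete ARNT plus TACC3 wells and 100% = ARNT alone without TACC3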
PglD DTNB: PglD (C. jejuni) enzyme inhibition. AID 602405. 360,000 compounds, 0.098% hits. inhibition, % at 12.5 µM. purified PglD enzyme, DTNB colorimetric CoA detection; in the data active = inhibition above about 16%, passing the limit was not always enough
ERp5 block: blocks human ERp5 reductase activity on insulin. inhibition, % at 9.99 µM. 350,000 compounds, 0.05% hits. ERp5 insulin aggregation, absorbance 650 nm, 90 min;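 active = mean replicate inhibition above about 25%, with every replicate also reaching it, limit read from the data, passing the limit was not always enough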
ALR inh: inhibitors of human sulfhydryl oxidase ALR | P55789 | purified ALR, DTT oxidation, H2O2 HRP-luminol luminescence | inhibition, % (concentration not given with the values) | 290,000 compounds, 3.8% hits;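 active = mean replicate inhibition above about 79%, with every replicate also reaching it, limit read from the data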
Target sequence (P55789 whole entry, looked up): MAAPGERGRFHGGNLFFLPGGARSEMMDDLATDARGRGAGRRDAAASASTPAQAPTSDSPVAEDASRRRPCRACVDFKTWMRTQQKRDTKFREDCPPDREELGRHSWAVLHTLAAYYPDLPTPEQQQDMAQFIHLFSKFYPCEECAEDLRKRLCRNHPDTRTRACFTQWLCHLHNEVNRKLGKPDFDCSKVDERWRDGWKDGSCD
* hit, by the source's call. Many of the other results were omitted from the sample, so hits are more common in it than they were.

`O=C1CSC(c2cn(-c3ccccc3)nc2-c2cccs2)N1CC1CCCO1` (stereo unspecified) gave CendR NRP1 mod 32*, PDI inh 5, ARNT-TACC3 inh -12, PglD DTNB -5 and ALR inh 0.
COc1ccc(S(=O)(=O)N(C)C[C@@H]2OCCCC[C@@H](C)Oc3ccc(NS(=O)(=O)c4cccs4)cc3C(=O)N([C@@H](C)CO)C[C@H]2C)cc1 was read as ARNT-TACC3 inh 1, PglD DTNB -1 and ERp5 block 4.
O=C(O)CSc1cc(C(=O)c2ccccc2O)cn2c(=O)c3c(-c4ccccc4)csc3nc12 was read as CendR NRP1 mod -110, PDI inh 9, ARNT-TACC3 inh 4, PglD DTNB -5, ERp5 block -6 and ALR inh 98*.
For FC(F)(F)c1cc(-c2ccccc2)nc(NCc2cccnc2)n1 the results were CendR NRP1 mod 0, PDI inh -5, ARNT-TACC3 inh 6, PglD DTNB -8 and ALR inh 0.
`O=C(NCC(c1ccco1)N1CCN(c2ccc(F)cc2)CC1)c1ccco1` (stereo unspecified) gave CendR NRP1 mod 10, PDI inh 2, ARNT-TACC3 inh 5, PglD DTNB -6, ERp5 block 3 and ALR inh 55.
`c1ccc(C2CC(c3ccccc3)n3c(nc4ccccc43)N2)cc1` (stereo unspecified) gave CendR NRP1 mod 24*, PDI inh 1, ARNT-TACC3 inh -7, ERp5 block 1 and ALR inh 2.
For Cc1ccc(NC2CCCN(C(=O)c3ccc(F)cc3)C2)cc1C (stereo unspecified) the results were CendR NRP1 mod 7, PDI inh 4, ARNT-TACC3 inh 7, PglD DTNB 4, ERp5 block 9 and ALR inh 90*.
For O=C1C=C(c2cc(F)ccc2F)C[C@@H](c2ccc(Cl)cc2)C1 the results were CendR NRP1 mod 10, PDI inh 5, ARNT-TACC3 inh 2, PglD DTNB -5, ERp5 block 0 and ALR inh 0.
For CCC(=O)N1[C@@H]2c3cccc(=O)n3C[C@H]1[C@H](CO)[C@H]2C(=O)NCc1ccc(F)cc1 the results were ARNT-TACC3 inh -19, PglD DTNB 0 and ERp5 block -7.
For O=C(N[C@@H]1CC[C@H](CC(=O)N2CCCCC2)O[C@@H]1CO)c1ccc2c(c1)OCO2 the results were ARNT-TACC3 inh -8, PglD DTNB -2 and ERp5 block -3.
For Nc1cc([N+](=O)[O-])ccc1O the results were CendR NRP1 mod 21, PDI inh 5, ARNT-TACC3 inh 8, ERp5 block 7 and ALR inh 99*.
Screening NS(=O)(=O)c1ccc(NC(=S)NC2CCCCCC2)cc1 returned CendR NRP1 mod 4, PDI inh -3, ARNT-TACC3 inh -1 and ALR inh 96*.
For COc1ccc(C(=O)OCC(=O)c2c(N)n(C)c(=O)n(C)c2=O)cc1OC the results were CendR NRP1 mod 2, PDI inh -3, ARNT-TACC3 inh -1, ERp5 block 1 and ALR inh -17.
Screening Cc1cc(C)c[n+](-c2[nH]c(=O)sc2/C=N/NC([S-])=Nc2ccccc2)c1 returned CendR NRP1 mod 47*, PDI inh 2, ARNT-TACC3 inh 9, PglD DTNB -2 and ERp5 block -1.
Cc1ccc(O)c(Nc2nc(-c3ccccc3)nc3ccccc23)c1 was read as CendR NRP1 mod -2, PDI inh -7, ARNT-TACC3 inh 26, PglD DTNB 6, ERp5 block 1 and ALR inh -2.
`Cc1cc(NC(=O)c2ccccc2)ccc1NC(=O)c1ccccc1Cl` gave CendR NRP1 mod -2, PDI inh -3, ARNT-TACC3 inh -5, PglD DTNB 0, ERp5 block 5 and ALR inh -5.
Screening CCOC(=O)CN(C(=O)CSc1nnc(-c2ccc(OC)c(OC)c2)o1)c1ccccc1 returned CendR NRP1 mod 31*, PDI inh 4, ARNT-TACC3 inh 6, PglD DTNB 0, ERp5 block 0 and ALR inh -14.
For CCc1ccc(-c2nc(CS(=O)CC(=O)NC3CCCCCC3)c(C)o2)cc1 (stereo unspecified) the results were CendR NRP1 mod 9, PDI inh -5, ARNT-TACC3 inh -8, PglD DTNB 0, ERp5 block 0 and ALR inh 99*.
`O=C(NCCCN1CCOCC1)c1ccc2c(=O)n(-c3ccc(F)c(Cl)c3)c(=S)[nH]c2c1` gave CendR NRP1 mod 24*, PDI inh 2, ARNT-TACC3 inh 0, PglD DTNB 2 and ERp5 block -2.
Screening CO[C@H]1CN(C)C(=O)c2cc(NS(C)(=O)=O)ccc2OC[C@@H](C)N(CC2CCCCC2)C[C@@H]1C returned ARNT-TACC3 inh 0, PglD DTNB -1 and ERp5 block 1.
For CCN(CC)S(=O)(=O)c1cccc(-c2cn3cccnc3n2)c1 the results were CendR NRP1 mod -8, PDI inh -5, ARNT-TACC3 inh -2, PglD DTNB 4, ERp5 block 1 and ALR inh 99*.
Screening NC(=S)NNc1cc(Cl)cc(Cl)c1 returned CendR NRP1 mod 7, PDI inh 10, ARNT-TACC3 inh 8, PglD DTNB -2 and ALR inh 97*.
`COc1cc(/C=C(/C#N)c2ccc(F)cc2)ccc1OCc1ccc(C(=O)O)o1` gave CendR NRP1 mod 2, PDI inh -4, ARNT-TACC3 inh 3, PglD DTNB -1 and ALR inh 97*.
`Cc1ccc(-n2c(SCC(=O)Nc3cc(C)on3)nc3c(c2=O)SC(C)C3)cc1` (stereo unspecified) gave CendR NRP1 mod 0, ARNT-TACC3 inh -4, PglD DTNB 2, ERp5 block 3 and ALR inh 91*.
Screening Cc1ccc(Nc2cc(C)nn2-c2nc(C)cc(=O)[nH]2)cc1 returned CendR NRP1 mod -7, PDI inh 0, ARNT-TACC3 inh 63*, PglD DTNB 3 and ALR inh 92*.
Screening O=C(CSc1ccc2c(c1)OCCO2)Nc1ccc(Br)cn1 returned CendR NRP1 mod -4, PDI inh 5, ARNT-TACC3 inh 3, PglD DTNB -1, ERp5 block 3 and ALR inh -7.
OC(CN1c2ccccc2Sc2ccccc21)Cn1nnc2ccccc21 (stereo unspecified) was read as CendR NRP1 mod -4, PDI inh 0, ARNT-TACC3 inh 2 and ALR inh 98*.
Screening S=c1[nH]nc(-c2ccccn2)n1/N=C/c1ccc(-c2ccccc2Cl)o1 returned CendR NRP1 mod -6, PDI inh 1, ARNT-TACC3 inh 56*, ERp5 block 4 and ALR inh 97*.
N#Cc1cc(C(=O)c2cc(F)ccc2O)cn(-c2nccs2)c1=O was read as CendR NRP1 mod 135, PDI inh 3, ARNT-TACC3 inh 5, PglD DTNB 2 and ALR inh 33.
Screening COc1cc(/C=C(\C#N)C(=O)N2CCc3ccccc32)ccc1O returned CendR NRP1 mod -36, PDI inh 4, ARNT-TACC3 inh 0, PglD DTNB 2, ERp5 block -4 and ALR inh 100*.
